Wnt bcat act: Wnt/beta-catenin pathway activators, primary screen, cell-based, plate reader, single point; 300,000 tested, 1.2% active; AID 743398, 2014; Wnt/beta-catenin reporter cell assay, activator; activation, % at 9.35 µM; in the data active = activation above about 30%, passing the limit was not always enough;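 note: 0% = neutral control wells and 100% = positive control wells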
APOBEC3G inh: APOBEC3G DNA deaminase inhibitors, primary screen, biochemical, fluorescence, single-stranded DNA substrate, uHTS; inhibition, % at 20 µM; recombinant A3G, ssDNA deamination FAM/TAMRA fluorescence; DNA dC->dU-editing enzyme APOBEC-3G (Homo sapiens), Q9HC16; 330,000 tested, 0.28% active;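 active = inhibition of at least 40% at 20 µM, with no more than 30% in the related APOBEC3A deaminase screen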;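 note: plate controls were DMSO wells with A3G for no effect and wells lacking A3G enzyme for full effect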
MITF act: activators of MITF-driven TRPM1 promoter reporter, primary screen, cell-based, SK-MEL-5, luciferase, single point | 300,000 tested, 0.75% active | activation, % at 12.5 µM | AID 588334, 2011 | SK-MEL-5 TRPM1-promoter luciferase, 24 h; % of positive control, neutral wells = 0;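 active = mean activation of at least 80% with every replicate also reaching 80%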;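 note: 0% = neutral control wells and 100% = parthenolide positive control wells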
APOBEC3A inh: APOBEC3A ssDNA deaminase inhibitors, primary screen, selectivity assay for APOBEC3G inhibitor project, biochemical, FAM/TAMRA oligo cleavage fluorescence; DNA dC->dU-editing enzyme APOBEC-3A (Homo sapiens), P31941; 330,000 tested, 0.41% active; recombinant A3A, FAM/TAMRA ssDNA deamination fluorescence; inhibition, % at 20 µM;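 active = at least 40% inhibition at 20 µM here, with at most 30% in a related deaminase screen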;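 note: plate controls were A3A with DMSO for no effect and wells lacking A3A enzyme for full effect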
Target sequence (P31941 whole entry, looked up): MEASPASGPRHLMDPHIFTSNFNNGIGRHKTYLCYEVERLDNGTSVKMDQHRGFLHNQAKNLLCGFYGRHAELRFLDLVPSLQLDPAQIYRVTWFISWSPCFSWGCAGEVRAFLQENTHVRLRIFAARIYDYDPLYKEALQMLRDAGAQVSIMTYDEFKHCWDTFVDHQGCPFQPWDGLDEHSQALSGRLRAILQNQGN
esBAF inh: Bmi1 luciferase reporter increase in mESCs, primary screen, esBAF inhibitor project, mouse ES cells, Bmi1 luciferase knock-in, single point | 24 h; 100% = twice the neutral-well signal | reporter increase, % at 12.5 µM | 350,000 tested, 2% active; in the data active = activation above about 40%;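 note: 0% = median of the plate's neutral control wells and 100% = double that signal; a rise in the Bmi1 reporter signal indicates esBAF inhibition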
PHOSPHO1 inh: PubChem AID 1565. Phosphoethanolamine/phosphocholine phosphatase (Homo sapiens), Q8TCT1. recombinant PHOSPHO1, absorbance phosphatase assay. inhibition, % at 13.3 µM. 290,000 tested, 1.1% active; in the data active = inhibition above about 60%
Target sequence (Q8TCT1 whole entry, looked up): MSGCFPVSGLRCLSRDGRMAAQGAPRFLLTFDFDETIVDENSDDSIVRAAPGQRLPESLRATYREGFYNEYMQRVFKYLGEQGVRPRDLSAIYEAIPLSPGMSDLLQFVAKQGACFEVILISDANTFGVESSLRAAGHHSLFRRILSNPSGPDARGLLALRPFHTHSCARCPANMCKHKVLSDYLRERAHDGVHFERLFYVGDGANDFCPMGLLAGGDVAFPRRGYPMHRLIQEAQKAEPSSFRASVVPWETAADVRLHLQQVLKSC
The depositor's hits bear a star. This is a sample that favours compounds with a hit; in the whole collection about 3.6% have one here.

`O=C(c1ccc(-c2ccccc2)c(F)c1)C1CCCN(CCO)C1` (centres undefined) gave Wnt bcat act 4, APOBEC3G inh -6, MITF act 41, APOBEC3A inh -1, esBAF inh 5 and PHOSPHO1 inh 60*.
Cc1ccc(-c2nn(Cc3ccccc3)cc2C=O)cc1 was read as Wnt bcat act 55*, APOBEC3G inh -2, MITF act 44, APOBEC3A inh 3 and PHOSPHO1 inh 1.
Screening COC(=O)[C@@H]1[C@@H](CO)[C@@H]2Cn3c(ccc(-c4ccccc4F)c3=O)[C@H]1N2Cc1ccccc1 returned esBAF inh -4.
CCCNS(=O)(=O)c1ccc(OCC(=O)N2CCN(Cc3ccccc3)CC2)cc1 was read as Wnt bcat act -3, APOBEC3G inh -6, MITF act -18, APOBEC3A inh -5, esBAF inh 1 and PHOSPHO1 inh -10.
For Cc1ccc(-c2nn(Cc3ccccc3)cc2C(=O)O)cc1 the results were Wnt bcat act 0, APOBEC3G inh -6, MITF act -1, APOBEC3A inh 1, esBAF inh 5 and PHOSPHO1 inh 24.
For Cc1ccc(-c2nn(Cc3ccccc3)cc2C=O)cc1C the results were Wnt bcat act 9, APOBEC3G inh -9, MITF act -5, APOBEC3A inh -3, esBAF inh 88* and PHOSPHO1 inh -1.
`O=[N+]([O-])c1ccccc1CNCCc1c[nH]c2ccccc12` gave Wnt bcat act 1, APOBEC3G inh -3, MITF act -13, APOBEC3A inh -2, esBAF inh -2 and PHOSPHO1 inh -65.
`CC1=NN(c2ccccc2)C(=O)/C1=C/c1c(O)[nH]c(=O)[nH]c1=O` gave Wnt bcat act 7, APOBEC3G inh -4, MITF act 2, APOBEC3A inh -3, esBAF inh -17 and PHOSPHO1 inh 32.
Screening CNC(=O)CSP(=S)(OC)OC returned Wnt bcat act 2, MITF act -4 and esBAF inh -2.
For CC(C)(C)NS(=O)(=O)c1ccc(OCC(=O)N2CCN(Cc3ccccc3)CC2)cc1 the results were Wnt bcat act 0, APOBEC3G inh -3, MITF act -16, APOBEC3A inh 5 and PHOSPHO1 inh 60*.
Screening CCCN1[C@@H]2c3ccc(-c4cccc(C(=O)N(C)C)c4)c(=O)n3C[C@H]1[C@H](CO)[C@H]2C(=O)OC returned esBAF inh -3.
Screening O=c1[nH]c(O)c(N=Nc2cccc(S(=O)(=O)N3CCOCC3)c2)c(=O)[nH]1 returned Wnt bcat act -6, APOBEC3G inh -5, MITF act -2, APOBEC3A inh -1 and PHOSPHO1 inh 60*.
Screening COP(=S)(OC)SCN1C(=O)c2ccccc2C1=O returned Wnt bcat act -1, APOBEC3G inh 12, MITF act 5, APOBEC3A inh -4, esBAF inh -1 and PHOSPHO1 inh 77*.
`CC1=NN(c2ccccc2)C(=O)/C1=C/c1c(O)[nH]c(=S)[nH]c1=O` gave APOBEC3G inh 2, MITF act -11, APOBEC3A inh -8, esBAF inh -5 and PHOSPHO1 inh 86*.
Screening c1ccc(CN2CCc3nc4ccccc4cc3C2)cc1 returned Wnt bcat act 19, APOBEC3G inh -3, APOBEC3A inh 1, esBAF inh 53* and PHOSPHO1 inh 29.
CN1C(=O)C(=Cc2ccc(N3CCOCC3)o2)C(=O)N(C)C1=O was read as Wnt bcat act 0, APOBEC3G inh -3, MITF act 8, APOBEC3A inh -3 and PHOSPHO1 inh -2.
Screening CC=Cc1ccc2n(c1=O)C[C@H]1[C@H](CO)[C@@H](C(=O)O)[C@@H]2N1S(=O)(=O)c1ccccc1C (mixture of isomers) returned esBAF inh -1.
CN1C(=O)C(=Cc2ccc(N3CCCCCC3)o2)C(=O)N(C)C1=S was read as Wnt bcat act -2, APOBEC3G inh -10, APOBEC3A inh -3, esBAF inh 41* and PHOSPHO1 inh -27.
Screening O=C1CN=C(c2ccccc2)c2cc([N+](=O)[O-])ccc2N1 returned Wnt bcat act 2, APOBEC3G inh -1, MITF act 5, APOBEC3A inh 2 and esBAF inh -2.
O=[N+]([O-])c1ccccc1CNCCc1ccc(F)cc1 was read as APOBEC3G inh -4, MITF act 21, APOBEC3A inh -2, esBAF inh 41* and PHOSPHO1 inh 10.
`O=c1[nH]c(=S)[nH]c(O)c1N=Nc1cccc(S(=O)(=O)N2CCOCC2)c1` gave Wnt bcat act 6, APOBEC3G inh -3, MITF act -11, APOBEC3A inh 4, esBAF inh -3 and PHOSPHO1 inh -23.
Screening CCCCNS(=O)(=O)c1ccc(OCC(=O)N2CCN(Cc3ccc4c(c3)OCO4)CC2)cc1 returned Wnt bcat act -5, APOBEC3G inh -3, MITF act -9, APOBEC3A inh 1, esBAF inh 2 and PHOSPHO1 inh 61*.
O=C1NC(=O)C(CCc2ccncc2)(CCc2ccncc2)C(=O)N1CCc1ccccc1 was read as Wnt bcat act -1, APOBEC3G inh -6, MITF act 0, APOBEC3A inh 0, esBAF inh 3 and PHOSPHO1 inh 63*.
`COc1ccc(Cl)cc1C(=O)C1CCCN(CCO)C1` (centres undefined) gave Wnt bcat act -1, APOBEC3G inh 4, MITF act 6, APOBEC3A inh 4 and PHOSPHO1 inh 18.
For COc1cc(OC)cc(C(=O)NC(=S)N2C[C@H]3C[C@H](C2)c2cccc(=O)n2C3)c1 the results were Wnt bcat act -1, APOBEC3G inh -11, MITF act 3, APOBEC3A inh -4, esBAF inh 5 and PHOSPHO1 inh 19.
For Cc1ccc(Cn2cc(C=O)c(-c3ccc(F)cc3)n2)cc1 the results were Wnt bcat act 3, APOBEC3G inh 21, MITF act 14, APOBEC3A inh -4, esBAF inh 33 and PHOSPHO1 inh 31.
`COc1cccc(OCc2cc(C(=O)N3C[C@H]4C[C@@H](C3)c3cccc(=O)n3C4)no2)c1` gave Wnt bcat act 28, APOBEC3G inh -8, MITF act 101*, APOBEC3A inh -7, esBAF inh 73* and PHOSPHO1 inh 26.
`O=C1CN=C(c2cc([N+](=O)[O-])ccc2Cl)c2cc([N+](=O)[O-])ccc2N1` gave Wnt bcat act 47*, APOBEC3G inh 0, APOBEC3A inh 4 and esBAF inh 1.

High-throughput results from PubChem.
